The values below come from PubChem BioAssay (NCI).

The nature of assay [1]: NCI Yeast Anticancer Drug Screen. Data for the rad50 strain (AID 155).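 Also: 0% = growth of vehicle-only cultures of the same strain.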 As to conditions: S. cerevisiae rad50 strain growth inhibition, stronger effect = higher value. The procedure, abridged: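 Yeast carrying a defined DNA repair defect were exposed to test compounds, and growth was compared with vehicle-treated controls to give percent inhibition.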
A short description of assay [2]: NCI Yeast Anticancer Drug Screen. Data for the mec2-1 strain (AID 157). The note with it: S. cerevisiae mec2-1 strain, stronger effect = higher value. The procedure, abridged:
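Vehicle-treated cultures served as reference for growth inhibition of compound-exposed mec2-1 yeast.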

Assay [3] can be described thus: NCI Yeast Anticancer Drug Screen. Data for the sgs1 mgt1 strain (AID 161).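 Also: 0% = growth of cultures given vehicle only.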 The note with it: S. cerevisiae sgs1 mgt1 strain, stronger effect = higher value. The procedure, abridged:
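Inhibition of yeast growth, normalised to vehicle-treated controls, is reported for a strain bearing genetic alterations in DNA damage repair.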

Assay [4] in a line: NCI Yeast Anticancer Drug Screen. Data for the cln2 rad14 strain (AID 165).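 Also: 0% = growth equal to vehicle treated cultures.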 The note with it: S. cerevisiae cln2 rad14 strain, stronger effect = higher value. In a few lines:
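Each compound was tested on cln2 rad14 yeast. Inhibition of growth was calculated against vehicle-exposed controls.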

The nature of assay [5]: NCI Yeast Anticancer Drug Screen. Data for the bub3 strain (AID 167). As to conditions: S. cerevisiae bub3 mutant strain, stronger effect = higher value. The procedure, abridged: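 Compounds were applied to a genetically altered yeast strain carrying a cell-cycle control defect. Growth inhibition was scored against vehicle-treated controls.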
Assay [6] is described as follows: NCI Yeast Anticancer Drug Screen. Data for the mlh1 rad18 strain (AID 175). As to conditions: S. cerevisiae mlh1 rad18 strain growth inhibition, stronger effect = higher value. The procedure, abridged:
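Vehicle-treated cultures served as the reference for growth inhibition in a yeast strain carrying DNA damage repair alterations exposed to each compound.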

[7] abbreviates: at 5.0 µM (retest, dose inferred, filed as 0.5).
Where [8] appears, read: at 50.0 µM (retest, dose inferred, filed as 5.0).

“And” between values parts separate entries of the source, which are not always exact repeats. Equal values may be shown once. About 79,000 compounds went through this panel and 15% of them were active in at least one assay; those are over-represented in the sample as a whole. Where a structure was tested more than once in an assay, its records may differ in their call. The source made the active and inactive calls. Rule as the data show it: active = growth inhibition above about 70%; inactive = the rest.

Take `Nc1ccc2cc3ccc(N)cc3nc2c1`: the growth inhibition in assay [1] (setting [7]) was 21% (inactive); in assay [1] (setting [8]), 86% (active); in assay [1] (at 50.0 µM) it was 38.1% (inactive) and 73.2% (active); in assay [2] (setting [7]) it was 9% (inactive); in assay [2] (setting [8]), 31% (inactive); in assay [2] (at 50.0 µM) it was 32.5% (inactive) and 54.3% (inactive). The growth inhibition in assay [3] (setting [7]) is 11% (inactive); in assay [3] (setting [8]) it was 37% (inactive); in assay [3] (at 50.0 µM), 3.15% (inactive) and 35% (inactive); in assay [4] (setting [7]), 12% (inactive); in assay [4] (setting [8]), 11% (inactive); in assay [4] (at 50.0 µM), 9.45% (inactive) and 69.2% (inactive). In addition, the growth inhibition in assay [5] (setting [7]) is 6% (inactive); in assay [5] (setting [8]), 20% (inactive); in assay [5] (at 50.0 µM) it was 19.8% (inactive) and 36.3% (inactive); in assay [6] (setting [7]), 9% (inactive); in assay [6] (setting [8]) it was 51% (inactive); in assay [6] (at 50.0 µM), 15.5% (inactive) and 77% (active).

In the case of `O=C1C=C(O)c2ccccc2C1=O.[Ag]`, the growth inhibition in assay [1] (setting [7]) is 99% (active); in assay [1] (setting [8]), 99% (active); in assay [1] (at 50.0 µM), 88.8% (active) and 99.5% (active); in assay [2] (setting [7]) it was 100% (active); in assay [2] (setting [8]), 99% (active); in assay [2] (at 50.0 µM), 75% (active) and 99.5% (active). Also, the growth inhibition was 99% (active) in assay [3] (setting [7]); 99% (active) in assay [3] (setting [8]); 96.4% (active) and 99.4% (active) in assay [3] (at 50.0 µM); 100% (active) in assay [4] (setting [7]); 99% (active) in assay [4] (setting [8]); 66.2% (inactive) and 99% (active) in assay [4] (at 50.0 µM). Moreover, the growth inhibition in assay [5] (setting [7]) is 99% (active); in assay [5] (setting [8]), 99% (active); in assay [5] (at 50.0 µM), 86.3% (active) and 99.3% (active); in assay [6] (setting [7]) it was 99% (active); in assay [6] (setting [8]), 99% (active); in assay [6] (at 50.0 µM), 87.5% (active) and 99.2% (active).

For the molecule `Clc1nc2nc(Cl)c(Cl)n2nc1Cl`, the growth inhibition was -4% (inactive) in assay [1] (setting [7]); -5% (inactive) in assay [1] (setting [8]); 98.5% (active) in assay [1] (at 50.0 µM); -3% (inactive) in assay [2] (setting [7]); -7% (inactive) in assay [2] (setting [8]); 99.7% (active) in assay [2] (at 50.0 µM). Besides, the growth inhibition in assay [3] (setting [7]) is -2% (inactive); in assay [3] (setting [8]), -11% (inactive); in assay [3] (at 50.0 µM) it was 99.5% (active); in assay [4] (setting [7]), 4% (inactive); in assay [4] (setting [8]), -1% (inactive); in assay [4] (at 50.0 µM), 98.8% (active). Moreover, the growth inhibition was -5% (inactive) in assay [5] (setting [7]); -8% (inactive) in assay [5] (setting [8]); 99.3% (active) in assay [5] (at 50.0 µM); -8% (inactive) in assay [6] (setting [7]); -4% (inactive) in assay [6] (setting [8]); 99.5% (active) in assay [6] (at 50.0 µM).

On to `C=C1CCC[C@@H]2[C@@](C)(Cc3cc(O)ccc3O)C(C)CC[C@]12C` (some centres undefined), for which the growth inhibition is 16% (inactive) in assay [1] (setting [7]); 97% (active) in assay [1] (setting [8]); 97.5% (active) in assay [1] (at 50.0 µM); 11% (inactive) in assay [2] (setting [7]); 97% (active) in assay [2] (setting [8]); 98.2% (active) in assay [2] (at 50.0 µM). The growth inhibition in assay [3] (setting [7]) was 25% (inactive); in assay [3] (setting [8]), 98% (active); in assay [3] (at 50.0 µM), 97.7% (active); in assay [4] (setting [7]), -4% (inactive); in assay [4] (setting [8]), 97% (active); in assay [4] (at 50.0 µM), 97.3% (active). For the same molecule, the growth inhibition is 0% (inactive) in assay [5] (setting [7]); 97% (active) in assay [5] (setting [8]); 97.8% (active) in assay [5] (at 50.0 µM); 11% (inactive) in assay [6] (setting [7]); 96% (active) in assay [6] (setting [8]); 97.7% (active) in assay [6] (at 50.0 µM).

In the case of `O=C(N/C=C/C=C/Sc1ccccc1)OCc1ccccc1`, the growth inhibition in assay [1] (setting [7]) was 6% (inactive); in assay [1] (setting [8]) it was 97% (active); in assay [1] (at 50.0 µM), 0.05% (inactive); in assay [2] (setting [7]), -6% (inactive); in assay [2] (setting [8]), 98% (active); in assay [2] (at 50.0 µM), 21.8% (inactive). The growth inhibition was -20% (inactive) in assay [3] (setting [7]); 98% (active) in assay [3] (setting [8]); 38.6% (inactive) in assay [3] (at 50.0 µM); 23% (inactive) in assay [4] (setting [7]); 97% (active) in assay [4] (setting [8]); -4.35% (inactive) in assay [4] (at 50.0 µM). Besides, the growth inhibition is 5% (inactive) in assay [5] (setting [7]); 99% (active) in assay [5] (setting [8]); 2.2% (inactive) in assay [5] (at 50.0 µM); -8% (inactive) in assay [6] (setting [7]); 98% (active) in assay [6] (setting [8]); 17.6% (inactive) in assay [6] (at 50.0 µM).

For `O=c1[nH]c2cc([N+](=O)[O-])ccc2nc1/C=C(\O)c1ccc([N+](=O)[O-])cc1`, the growth inhibition was 21% (inactive) in assay [1] (setting [7]); 86% (active) in assay [1] (setting [8]); 54.2% (inactive) and -3.6% (inactive) in assay [1] (at 50.0 µM); -4% (inactive) in assay [2] (setting [7]); 59% (inactive) in assay [2] (setting [8]); 16.1% (inactive) and -6.35% (inactive) in assay [2] (at 50.0 µM). Besides, the growth inhibition in assay [3] (setting [7]) is 13% (inactive); in assay [3] (setting [8]), 85% (active); in assay [3] (at 50.0 µM), 82.1% (active) and -3.95% (inactive); in assay [4] (setting [7]) it was 4% (inactive); in assay [4] (setting [8]) it was 38% (inactive); in assay [4] (at 50.0 µM) it was 34% (inactive) and -15.9% (inactive). For the same molecule, the growth inhibition in assay [5] (setting [7]) is 11% (inactive); in assay [5] (setting [8]) it was 86% (active); in assay [5] (at 50.0 µM), 4.75% (inactive) and 5.75% (inactive); in assay [6] (setting [7]), 6% (inactive); in assay [6] (setting [8]), 77% (active); in assay [6] (at 50.0 µM), 68.4% (inactive) and -1.4% (inactive).

Regarding `O=C(/C=C/c1ccc(Cl)cc1)NC1C=Nc2ccc([N+](=O)[O-])cc2NC1=O` (centres undefined), the growth inhibition is 32% (inactive) in assay [1] (setting [7]); 94% (active) in assay [1] (setting [8]); 95.8% (active) in assay [1] (at 50.0 µM); -27% (inactive) in assay [2] (setting [7]); 93% (active) in assay [2] (setting [8]); 96.5% (active) in assay [2] (at 50.0 µM). Besides, the growth inhibition in assay [3] (setting [7]) is 29% (inactive); in assay [3] (setting [8]), 93% (active); in assay [3] (at 50.0 µM), 96.6% (active); in assay [4] (setting [7]), 13% (inactive); in assay [4] (setting [8]), 93% (active); in assay [4] (at 50.0 µM) it was 92.5% (active). For the same molecule, the growth inhibition is 0% (inactive) in assay [5] (setting [7]); 92% (active) in assay [5] (setting [8]); 92.3% (active) in assay [5] (at 50.0 µM); 13% (inactive) in assay [6] (setting [7]); 88% (active) in assay [6] (setting [8]); 97.2% (active) in assay [6] (at 50.0 µM).

Regarding `COc1ccc(/C=C/C(=O)CCN2CCN(CCC(=O)/C=C/c3ccc(OC)cc3)CC2)cc1`, the growth inhibition in assay [1] (setting [7]) was 16% (inactive); in assay [1] (setting [8]), 99% (active); in assay [1] (at 50.0 µM), 81.7% (active); in assay [2] (setting [7]), -15% (inactive); in assay [2] (setting [8]), 99% (active); in assay [2] (at 50.0 µM), 90.7% (active). The growth inhibition in assay [3] (setting [7]) was -4% (inactive); in assay [3] (setting [8]), 99% (active); in assay [3] (at 50.0 µM), 90.2% (active); in assay [4] (setting [7]) it was -20% (inactive); in assay [4] (setting [8]) it was 99% (active); in assay [4] (at 50.0 µM), 29.9% (inactive). In addition, the growth inhibition in assay [5] (setting [7]) is -59% (inactive); in assay [5] (setting [8]), 99% (active); in assay [5] (at 50.0 µM) it was 87% (active); in assay [6] (setting [7]), -5% (inactive); in assay [6] (setting [8]) it was 98% (active); in assay [6] (at 50.0 µM) it was 91.5% (active).
